{"source": "PubChem BioAssay (Tox21)", "note": "Inconclusive results are not listed. Unmarked numbers belong to inactive results. Calls of active or inactive are those of the source. The call rests on the fitted dose curve; in most records, active means well fitted inhibition curve with a large enough effect in the repeat runs; inconclusive means weak or mixed curves, or effect the other way; inactive means no such curve, though single readings can be large or run the other way. On the % scale 0 is the no-effect control and ±100 the full control effect; potency means the concentration at half of the fitted maximal effect."}
{"target": "Nuclear receptor subfamily 1 group I member 3 (Homo sapiens) (UniProt Q14994)", "sequence (Q14994 whole entry, looked up)": "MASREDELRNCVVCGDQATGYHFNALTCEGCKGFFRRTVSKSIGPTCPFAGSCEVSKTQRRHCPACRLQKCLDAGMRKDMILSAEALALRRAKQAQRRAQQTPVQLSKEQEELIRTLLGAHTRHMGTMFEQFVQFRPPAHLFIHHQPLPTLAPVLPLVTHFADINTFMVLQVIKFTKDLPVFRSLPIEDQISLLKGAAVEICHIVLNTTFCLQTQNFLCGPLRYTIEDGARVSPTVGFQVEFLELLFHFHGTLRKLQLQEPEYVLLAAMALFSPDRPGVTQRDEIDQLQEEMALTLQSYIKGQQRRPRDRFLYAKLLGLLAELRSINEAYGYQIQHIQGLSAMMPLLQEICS", "assay": "qHTS assay to identify small molecule antagonists of the constitutive androstane receptor (CAR) signaling pathway (AID 1224838);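 further: HepG2 cells stably expressing hCAR with CYP2B6 luciferase reporter stimulated by CITCO; nearly all actives have a fitted effect of over 40% in size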", "conditions": "HepG2-CYP2B6-hCAR luciferase, CITCO-stimulated, 24 h; series mostly up to 92.4 µM; activity, negative = inhibition: at the top concentration", "text": "U.S. Tox21 Program National Center for Advancing Translational Sciences [NCATS] NIH Chemical Genomics Center [NCGC] U.S. Environmental Protection Agency [EPA] National Institutes of Environmental Health Sciences [NIEHS] National Toxicology Program [NTP] U.S. Food and Drug Administration [FDA] Tox21 Assay Overview: The constitutive androstane receptor (CAR) is a nuclear receptor which regulates multiple drug metabolizing enzymes (DMEs) and transporters. Activating CAR will generally increase the transcription and subsequent translation of CYP2B6 and CYP3A4. These two DMEs represent about 50% of the drug metabolizing potential in the body. When CAR is deactivated, the metabolizing potential in the body will decrease, subsequently increasing the toxicity in the body or lowering the therapeutic potential of a pro-drug. Recently, there have also been studies performed indicating CARs role in energy metabolism and cancer therapy. Therefore, inhibiting CARs activity could have a potential effect on diabetes and cancer. Identifying environmental toxins and compounds which modulate CAR, through the use of the Tox21 10K compound collection, will be an important step in determining the toxicity and potential therapeutic effects these factors will have on the human body.\nTox21 Assay Protocol Summary: A double-stable (hCAR and CYP2B6-2.2kb) transfected cell line, derived from human hepatoma (HepG2) cells, was utilized for the duration of the quantitative high-throughput screens. The HepG2-CYP2B6-hCAR cells suspended in DMEM culture medium supplemented with 10% FBS, 5 ug/mL blasticidin, 0.5 mg/mL geneticin, 100 U/mL penicillin and 100 ug/mL streptomycin were dispensed at 2500 cells/4 uL/well in 1536-well white solid bottom plates using a Multidrop Combi. After the assay plates were incubated at 37 C/5% CO2 for 4 hrs, 23 nL of compounds at 15 concentrations (from 5-48 columns) or positive control (from 1 to 4 columns) were transferred to the assay plates using a Pintool station. One uL of CITCO, was added using a Flying Reagent Dispenser to generate a final concentration of 50 nM CITCO inside each well. After a 24 hr incubation period at 37 C/5% CO2, four uL of ONE-Glo reagent was added into the assay plates using a Flying Reagent Dispenser. After a 30 min incubation period at room temperature, the luminescence intensity in the assay plates was measured using a ViewLux plate reader."}
{"smiles": "CC(=O)O[C@H]1C[C@@H]2CC[C@@H]3[C@H](CC[C@@]4(C)[C@H]3C[C@H]([N+]3(C)CCCCC3)[C@@H]4OC(C)=O)[C@@]2(C)C[C@@H]1N1CCCCC1", "activity, negative = inhibition": "-12.7% [at 42.5 µM]"}
{"smiles": "CN1CCC(=C2c3ccccc3CCc3sccc32)CC1", "activity, negative = inhibition": "-7.13% [at 42.5 µM]"}
{"smiles": "COC(Cc1ccccc1)OC", "activity, negative = inhibition": "13.9%"}
{"smiles": "NC1CCN(c2nc3c(cc2F)c(=O)c(C(=O)O)cn3-c2ccc(F)cc2F)C1", "note": "(stereo not given)", "activity, negative = inhibition": "28.5% [at 42.5 µM]"}
{"smiles": "Cc1nc2ccccc2n1Cc1ccc(Cl)cc1", "activity, negative = inhibition": "36.1% [at 42.5 µM]"}
{"smiles": "C=C(C)C(=O)OC(C)C", "activity, negative = inhibition": "0.127%"}
{"smiles": "C#CCOC(=O)[C@@H](C)Oc1ccc(Oc2ncc(Cl)cc2F)cc1", "activity, negative = inhibition": "10.4%"}
{"smiles": "Cn1c(=O)c2c(ncn2CC(O)CO)n(C)c1=O", "note": "(stereo not given)", "activity, negative = inhibition": "27.2% [at 42.5 µM]"}
{"smiles": "CCc1nn(C2CCCCC2)c2cc(C3(C#N)CCC(C(=O)O)CC3)ccc12", "note": "(stereo not given)", "activity, negative = inhibition": "11.2%"}
{"smiles": "CC/C(=C\\C(=N/O)C(N)=O)C(C)[N+](=O)[O-]", "note": "(stereo not given)", "activity, negative = inhibition": "23.5%"}
{"smiles": "CC1(C)[C@H]2CC[C@]1(C)[C@H](O)C2", "activity, negative = inhibition": "3.12%"}
{"smiles": "Oc1ccc(C(O)CNCCCCCCNCC(O)c2ccc(O)c(O)c2)cc1O", "note": "(stereo not given)", "activity, negative = inhibition": "-6.81% [at 42.5 µM]"}
{"smiles": "CN(C)CC/C=C1\\c2ccccc2COc2ccccc21", "activity, negative = inhibition": "-0.708% [at 42.5 µM]"}
{"smiles": "O=C(c1ccccc1)c1ccc2n1CCC2C(=O)O", "note": "(stereo not given)", "activity, negative = inhibition": "38.1% [at 42.5 µM]"}
{"smiles": "O=C1c2cccc(O)c2C(=O)c2c(O)cc(CO)cc21", "activity, negative = inhibition": "-1.7%"}
{"smiles": "COC(=O)C(C)=O", "activity, negative = inhibition": "-14%"}
{"smiles": "C=CCCCCCC", "activity, negative = inhibition": "-5.47%"}
{"smiles": "CCCCCCOC(=O)CCC", "activity, negative = inhibition": "-1.88%"}
{"smiles": "O=C=NC1CCC(CC2CCC(N=C=O)CC2)CC1", "note": "(stereo not given)", "activity, negative = inhibition": "-16.4%"}
{"smiles": "Nc1nc(N)c2nc(CNc3ccc(C(=O)N[C@@H](CCC(=O)O)C(=O)O)cc3)cnc2n1", "Potency": "40.4 nM (active)"}
{"smiles": "Cc1ccccn1", "activity, negative = inhibition": "6.63%"}
{"smiles": "O=C(O)Cn1c(C(=O)Nc2nc(-c3ccccc3Cl)cs2)cc2ccccc21", "activity, negative = inhibition": "51.3% [at 42.5 µM]"}
{"smiles": "CC(C)(C)c1cc(CCC(=O)OCC(COC(=O)CCc2cc(C(C)(C)C)c(O)c(C(C)(C)C)c2)(COC(=O)CCc2cc(C(C)(C)C)c(O)c(C(C)(C)C)c2)COC(=O)CCc2cc(C(C)(C)C)c(O)c(C(C)(C)C)c2)cc(C(C)(C)C)c1O", "activity, negative = inhibition": "-13.8% [at 42.5 µM]"}
{"smiles": "c1ccc(OCc2ccc(CCCN3CCOCC3)cc2)cc1", "activity, negative = inhibition": "132% [at 42.5 µM]"}
{"smiles": "O=C(Cl)c1c(Cl)cccc1Cl", "activity, negative = inhibition": "-12.6%"}
{"smiles": "Cc1ccccc1N=Nc1ccc(N=Nc2c(O)ccc3ccccc23)c(C)c1", "activity, negative = inhibition": "74.6% [at 42.5 µM]"}
{"smiles": "O=C(O)C(c1ccc(Cl)cc1)c1ccc(Cl)cc1", "activity, negative = inhibition": "9.97%"}
{"smiles": "CC(=O)N(CC(=O)N(C)C)c1ccccc1", "activity, negative = inhibition": "-12.1% [at 42.5 µM]"}
{"smiles": "CCN(CC)C(C)CN1c2ccccc2Sc2ccccc21", "note": "(stereo not given)", "activity, negative = inhibition": "15.4% [at 42.5 µM]"}
{"smiles": "CN(C)CC[C@@H](c1ccc(Br)cc1)c1ccccn1", "activity, negative = inhibition": "-7.49% [at 42.5 µM]"}
{"smiles": "CC(=O)OCCc1ccccc1", "activity, negative = inhibition": "-8.5%"}
{"smiles": "Cc1cccc(C(C)(C)C)c1O", "activity, negative = inhibition": "0.518%"}
{"smiles": "O=C(O)c1cccc(N(Cc2cccnc2)c2ccc(OC(F)F)c(OC(F)F)c2)c1", "activity, negative = inhibition": "16.6%"}
{"smiles": "O=C1[C@H](CC[C@H](O)c2ccc(F)cc2)[C@@H](c2ccc(O)cc2)N1c1ccc(F)cc1", "activity, negative = inhibition": "11.4% [at 42.5 µM]"}
{"smiles": "CC(C(=O)O)c1ccc(-c2ccccc2)c(F)c1", "note": "(stereo not given)", "activity, negative = inhibition": "6%"}
{"smiles": "OCC1CC2CC1C1CCC(CO)C21", "note": "(stereo not given)", "activity, negative = inhibition": "4.36%"}
{"smiles": "CCOC(=O)CC(C)C", "activity, negative = inhibition": "-1.1%"}
{"smiles": "C=CC[N+]1([C@H]2C[C@H]3[C@@H]4CC[C@H]5C[C@H](OC(C)=O)[C@@H](N6CCCCC6)C[C@]5(C)[C@H]4CC[C@]3(C)[C@H]2OC(=O)CC)CCCCC1", "activity, negative = inhibition": "-18.7% [at 42.5 µM]"}
{"smiles": "CC(C(=O)O)c1ccc(C(=O)c2ccccc2)s1", "note": "(stereo not given)", "activity, negative = inhibition": "175% [at 42.5 µM]"}
{"smiles": "Oc1ccc(O)c2c(O)cccc12", "activity, negative = inhibition": "-6.51%"}
